# Measurements published in PubChem BioAssay (NCATS).
# Records with an inconclusive call do not appear. Where a call stands in place of a potency, no number is given. Activity calls are given as the source filed them. Calls follow the shape of the dose curve; as a rule, active = well fitted inhibition curve with a large enough effect; inconclusive = small, poorly fitted or top-dose-only effect; inactive = flat fitted curve, though single readings scatter.
# What was measured:
# Assay in all cases: qHTS profiling for inhibitors of Plasmodium falciparum proliferation (AID 504749); also: nearly all actives have a fitted effect of over 60% in size
# Conditions in all cases: P. falciparum in erythrocytes, SYBR Green DNA, 72 h; series mostly up to 28.7 µM
# [1] = system: CP191
# In short: (§1)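 SYBR Green fluorescence (ex 485 nm, em 535 nm) reports parasite DNA after 72 h compound exposure of infected red cells at 0.3% parasitemia, 2.5% hematocrit; signal normalized to 0.29 uM artemisinin and vehicle wells.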
# [2] = system: CP192
# In short: as §1
# [3] = system: CP194
# In short: as §1
# [4] = system: CP201
# In short: as §1
# [5] = system: CP203
# In short: as §1
# [6] = system: CP211
# In short: as §1
# [7] = system: CP215
# In short: as §1
# [8] = system: CP217
# In short: as §1
# [9] = system: CP237
# In short: as §1
# [10] = system: CP238
# In short: as §1
# [11] = system: CP247
# In short: as §1
# [12] = system: CP250
# In short: as §1
# [13] = system: CP252
# In short: as §1
# [14] = system: CP256
# In short: as §1
# [15] = system: CP260
# In short: as §1
# [16] = system: CP262
# In short: as §1
# [17] = system: CP265
# In short: as §1
# [18] = system: CP268
# In short: as §1
# [19] = system: CP269
# In short: as §1
# [20] = system: CP266
# In short: as §1
# Potency is read from the fitted curve at half-maximal effect.
SMILES,Potency [1],Potency [2],Potency [3],Potency [4],Potency [5],Potency [6],Potency [7],Potency [8],Potency [9],Potency [10],Potency [11],Potency [12],Potency [13],Potency [14],Potency [15],Potency [16],Potency [17],Potency [18],Potency [19],Potency [20]
CC(=O)Nc1ccc(OC(=O)c2ccccc2OC(C)=O)cc1,inactive,inactive,inactive,inactive,inactive,inactive,inactive,inactive,inactive,inactive,inactive,inactive,inactive,inactive,inactive,inactive,inactive,inactive,inactive,–
NC(N)=NCc1cccc(I)c1,inactive,inactive,inactive,inactive,inactive,inactive,inactive,inactive,inactive,inactive,inactive,inactive,inactive,inactive,–,–,inactive,inactive,inactive,inactive
CC(C)(C)NC[C@H](O)COc1cccc2c1CCCC2=O,inactive,inactive,inactive,inactive,inactive,inactive,–,inactive,inactive,inactive,inactive,inactive,inactive,inactive,inactive,inactive,inactive,inactive,inactive,inactive
FC1(F)C(F)(F)C(F)(F)C2(F)C(F)(F)C(F)(F)C(F)(F)C(F)(F)C2(F)C1(F)F (centres undefined),inactive,inactive,inactive,inactive,inactive,inactive,inactive,inactive,inactive,inactive,inactive,inactive,inactive,inactive,–,inactive,inactive,inactive,inactive,inactive
N=C(N)N1CCc2ccccc2C1,inactive,inactive,inactive,inactive,inactive,inactive,inactive,inactive,inactive,inactive,inactive,inactive,inactive,inactive,–,inactive,inactive,inactive,inactive,inactive
Cc1cccc(C)c1NC(=O)c1ccccc1C(=O)O,inactive,inactive,inactive,inactive,inactive,inactive,inactive,inactive,inactive,inactive,inactive,inactive,inactive,–,inactive,inactive,inactive,inactive,inactive,inactive
C/C=C/c1ccc(O)c(OC)c1,inactive,inactive,inactive,inactive,inactive,inactive,–,inactive,inactive,inactive,inactive,inactive,inactive,inactive,inactive,inactive,inactive,inactive,inactive,inactive
Cc1cccc(C)c1NC(=O)CN1CCCCCC1,inactive,inactive,inactive,inactive,inactive,inactive,inactive,inactive,–,inactive,inactive,inactive,inactive,inactive,inactive,inactive,inactive,inactive,inactive,inactive
CCc1ccc(C(=O)C(C)CN2CCCCC2)cc1 (centres undefined),inactive,inactive,inactive,inactive,inactive,inactive,inactive,inactive,inactive,inactive,inactive,inactive,inactive,inactive,–,inactive,inactive,inactive,inactive,inactive
CCCCCCCCOc1ccc(C(=O)c2ccccc2)c(O)c1,inactive,inactive,inactive,inactive,inactive,inactive,inactive,inactive,inactive,inactive,inactive,inactive,inactive,inactive,inactive,inactive,inactive,inactive,inactive,–
CCc1oc2ccccc2c1C(=O)c1cc(Br)c(O)c(Br)c1,inactive,inactive,inactive,inactive,inactive,inactive,–,inactive,inactive,inactive,inactive,inactive,inactive,inactive,inactive,inactive,inactive,inactive,inactive,inactive
N/C(=N\N=C\c1ccc(Cl)cc1)N/N=C/c1ccc(Cl)cc1,3.16 µM (active),inactive,inactive,inactive,inactive,inactive,inactive,8.91 µM (active),10 µM (active),–,–,–,–,10 µM (active),3.55 µM (active),inactive,–,inactive,inactive,inactive
NCCNc1cccc2ccccc12,inactive,inactive,inactive,inactive,inactive,inactive,inactive,inactive,–,inactive,inactive,inactive,inactive,inactive,inactive,inactive,inactive,inactive,inactive,inactive
COc1ccc(CCN(C)CCCN2CCc3cc(OC)c(OC)cc3CC2=O)cc1OC,inactive,inactive,inactive,inactive,inactive,inactive,inactive,inactive,–,inactive,–,inactive,inactive,–,–,inactive,inactive,inactive,inactive,inactive
Cc1cc(-c2ccccc2)nnc1NCCN1CCOCC1,inactive,inactive,inactive,inactive,inactive,inactive,inactive,inactive,inactive,inactive,inactive,inactive,inactive,inactive,inactive,inactive,inactive,inactive,inactive,–
O=C(Oc1cccc2cccnc12)c1ccccc1,inactive,inactive,inactive,inactive,inactive,inactive,inactive,inactive,inactive,inactive,inactive,inactive,inactive,inactive,–,inactive,inactive,inactive,inactive,inactive
CCOC(=O)c1c(N)sc2c1CCN(Cc1ccccc1)C2,5.01 µM (active),5.36 µM (active),7.57 µM (active),6.75 µM (active),4.26 µM (active),6.75 µM (active),8.49 µM (active),5.62 µM (active),7.94 µM (active),5.62 µM (active),3.98 µM (active),5.01 µM (active),7.94 µM (active),5.01 µM (active),6.31 µM (active),–,–,7.57 µM (active),6.01 µM (active),12 µM (active)
COc1ccc(C(Cl)=C(c2ccc(OC)cc2)c2ccc(OC)cc2)cc1,12.6 µM (active),inactive,inactive,inactive,inactive,inactive,inactive,11.2 µM (active),–,10 µM (active),–,10 µM (active),–,–,–,inactive,10 µM (active),–,inactive,inactive
COc1cc(C(=S)N2CCOCC2)ccc1O,inactive,inactive,inactive,inactive,inactive,inactive,inactive,inactive,inactive,inactive,inactive,inactive,inactive,inactive,inactive,inactive,inactive,inactive,inactive,–
Nc1ccc(S(=O)(=O)Nc2cnc3ccccc3n2)cc1,inactive,inactive,inactive,inactive,inactive,inactive,–,inactive,inactive,inactive,inactive,inactive,inactive,inactive,inactive,inactive,inactive,inactive,inactive,inactive
Cc1ccc(S(=O)(=O)NC(=O)NC2CCCC2)cc1,inactive,inactive,inactive,inactive,inactive,inactive,inactive,inactive,inactive,inactive,inactive,inactive,inactive,inactive,inactive,inactive,inactive,inactive,inactive,–

SMILES,Potency [1],Potency [2],Potency [3],Potency [4],Potency [5],Potency [6],Potency [7],Potency [8],Potency [9],Potency [10],Potency [11],Potency [12],Potency [13],Potency [14],Potency [15],Potency [16],Potency [17],Potency [18],Potency [19],Potency [20]
Cc1ccc(O)c([C@H](CCN(C(C)C)C(C)C)c2ccccc2)c1,7.08 µM (active),13.5 µM (active),5.36 µM (active),13.5 µM (active),3.79 µM (active),9.53 µM (active),6.75 µM (active),5.01 µM (active),5.01 µM (active),4.47 µM (active),6.31 µM (active),11.2 µM (active),6.31 µM (active),7.94 µM (active),5.01 µM (active),–,7.08 µM (active),8.49 µM (active),7.57 µM (active),–
COc1cc(C(=O)N2CCCCCCC2)cc(OC)c1OC,inactive,inactive,inactive,inactive,inactive,inactive,inactive,inactive,inactive,inactive,inactive,–,inactive,inactive,inactive,inactive,inactive,inactive,inactive,inactive
CCOc1ccc(NC(C)=O)cc1,inactive,inactive,inactive,inactive,inactive,inactive,–,inactive,inactive,inactive,inactive,inactive,inactive,inactive,inactive,inactive,inactive,inactive,inactive,inactive
COc1ccc2c(c1)c1c3n2CCN(C)C3=NCC1,inactive,inactive,inactive,inactive,inactive,inactive,inactive,inactive,–,inactive,inactive,inactive,inactive,inactive,inactive,inactive,inactive,inactive,inactive,inactive
NC(=S)N/N=C/c1cccnc1,inactive,inactive,inactive,inactive,inactive,inactive,inactive,inactive,inactive,inactive,–,inactive,inactive,inactive,inactive,inactive,inactive,inactive,inactive,inactive
O=C(Nc1ccc([N+](=O)[O-])cc1)Nc1ccc([N+](=O)[O-])cc1,inactive,inactive,inactive,inactive,inactive,inactive,–,inactive,3.98 µM (active),inactive,inactive,inactive,inactive,inactive,3.55 µM (active),inactive,inactive,inactive,inactive,inactive
O=C(O)C1(C(=O)O)CCC1.[NH2-].[NH2-].[Pt+2],inactive,inactive,inactive,inactive,inactive,inactive,inactive,inactive,–,inactive,inactive,inactive,inactive,inactive,–,inactive,inactive,inactive,inactive,inactive
CC1(COc2ccc(CC3SC(=O)NC3=O)cc2)CCCCC1 (centres undefined),inactive,inactive,inactive,inactive,inactive,inactive,inactive,inactive,inactive,inactive,–,inactive,inactive,inactive,inactive,inactive,inactive,inactive,inactive,inactive
C#C[C@]1(O)CC[C@H]2[C@@H]3CCC4=CC(=O)CC[C@@H]4[C@H]3CC[C@@]21CC,inactive,inactive,inactive,inactive,inactive,inactive,inactive,inactive,6.31 µM (active),inactive,inactive,inactive,inactive,inactive,–,inactive,inactive,inactive,inactive,inactive
OCCOCCN1CCN(C2=Nc3ccccc3Sc3ccccc32)CC1,inactive,inactive,inactive,inactive,inactive,inactive,inactive,inactive,–,inactive,inactive,inactive,inactive,inactive,inactive,inactive,inactive,inactive,inactive,–
O=C(c1ccc(F)cc1)C1CCN(CCn2c(=S)[nH]c3ccccc3c2=O)CC1,11.2 µM (active),6.75 µM (active),7.57 µM (active),7.57 µM (active),6.01 µM (active),6.01 µM (active),5.36 µM (active),5.01 µM (active),5.01 µM (active),7.94 µM (active),4.47 µM (active),10 µM (active),6.31 µM (active),8.91 µM (active),3.16 µM (active),–,7.94 µM (active),6.01 µM (active),6.75 µM (active),7.57 µM (active)
O=C1C(CCS(=O)c2ccccc2)C(=O)N(c2ccccc2)N1c1ccccc1 (centres undefined),inactive,inactive,inactive,inactive,inactive,inactive,–,inactive,inactive,inactive,inactive,inactive,inactive,inactive,inactive,inactive,inactive,inactive,inactive,inactive
COc1ccccc1N1CCN(CCCCNC(=O)c2ccc(-c3ccc(C(C)=O)cc3)cc2)CC1,inactive,inactive,inactive,inactive,inactive,inactive,inactive,inactive,–,inactive,inactive,inactive,inactive,inactive,inactive,inactive,inactive,inactive,inactive,inactive
N#CCC(=O)NN,inactive,inactive,inactive,inactive,inactive,inactive,–,inactive,inactive,inactive,inactive,inactive,inactive,inactive,inactive,inactive,inactive,inactive,inactive,inactive
CC(C)Nc1cccnc1N1CCN(C(=O)c2cc3cc(NS(C)(=O)=O)ccc3[nH]2)CC1,inactive,inactive,inactive,inactive,inactive,inactive,inactive,inactive,inactive,inactive,–,inactive,inactive,inactive,inactive,–,inactive,inactive,inactive,inactive
C[N+]1(CC2COC(c3ccccc3)(C3CCCCC3)O2)CCCCC1 (centres undefined),5.62 µM (active),4.78 µM (active),6.01 µM (active),10.7 µM (active),4.78 µM (active),4.78 µM (active),5.36 µM (active),8.91 µM (active),7.08 µM (active),7.08 µM (active),–,–,10 µM (active),10 µM (active),4.47 µM (active),5.36 µM (active),10 µM (active),7.57 µM (active),4.78 µM (active),8.49 µM (active)
O=C(Nc1cccc(C2=NCCN2)c1)Nc1cccc(C2=NCCN2)c1,1.12 µM (active),15.1 µM (active),15.1 µM (active),13.5 µM (active),15.1 µM (active),13.5 µM (active),12 µM (active),3.55 µM (active),6.31 µM (active),6.31 µM (active),2.82 µM (active),3.55 µM (active),3.16 µM (active),0.708 µM (active),2.51 µM (active),4.78 µM (active),–,15.1 µM (active),12 µM (active),–
Cc1cccc(C)c1NC(=O)CN1CCCC1,inactive,inactive,inactive,inactive,inactive,inactive,inactive,inactive,–,inactive,inactive,–,inactive,inactive,inactive,inactive,inactive,inactive,inactive,–
Cc1nc(-c2ccc(Cl)cc2)oc1COC(C)(C)C(=O)O,inactive,inactive,inactive,inactive,inactive,inactive,inactive,inactive,inactive,inactive,–,inactive,inactive,inactive,inactive,inactive,inactive,inactive,inactive,inactive
OC(C#CCN1CCCC1)(c1ccccc1)c1ccccc1,inactive,–,–,inactive,15.1 µM (active),–,–,–,5.01 µM (active),–,–,–,–,–,8.91 µM (active),–,–,–,–,inactive
